Among the data in the supplement of paper PMC9262897, “Low-cost anti-mycobacterial drug discovery using engineered E. coli” (Nature Communications, 2022) are growth values, retold here.

SMILES strings stand for the structures. Where a name gives a salt, the structure may show the parent alone. ± gives the standard deviation of the averaged measurements.

In this assay the test system is E. coli TESEC Alr+ wild-type control. The assay can be described thus: growth (OD600 after 10 h); higher = more growth (less inhibition). The note with it: compound 0.1 mM; raw OD600 reference: median of DMSO wells 0.49, cell-free background 0.052. The procedure:
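TESEC Mtb Alr E. coli (ΔaraC ΔtolC ΔentC Δalr ΔdadX, arabinose-inducible Mtb Alr) or the Alr+ wild-type control strain, grown in defined M9-fructose medium without D-alanine in 96-well plates with Prestwick library compounds at 0.1 mM and 1% DMSO. Low Alr induction is 0.1 µM arabinose and high induction is 10 mM arabinose.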
Consider `NC(=O)OCC(O)COc1ccc(Cl)cc1` (stereo not given) [Chlorphensin carbamate], for which the growth was found to be 0.523 ± 0.01. As for `CC(C)(C)NCC(O)c1ccc(O)c(CO)c1` (stereo not given) [Salbutamol], the figure is 0.528 ± 0.092; as for `C(=C\c1ccccc1)/CN1CCN(C(c2ccccc2)c2ccccc2)CC1` [Cinnarizine], 0.539 ± 0.055; as for `Cn1nnc2c(C(N)=O)ncn2c1=O` [Temozolomide], 0.539 ± 0.076. `O=S(=O)(O)c1cc(O)ccc1O` [Ethamsylate] had a growth of 0.525 ± 0.079. The result for `NC(=O)C(c1ccccc1)(c1ccccc1)[C@@H]1CCN(CCc2ccc3c(c2)CCO3)C1` [Darifenacin hydrobromide] reads 0.403 ± 0.013; that for `NNCCc1ccccc1` [Phenelzine sulfate], 0.399 ± 0.017; that for `CC(CCc1ccccc1)NCC(O)c1ccc(O)c(C(N)=O)c1` (stereo not given) [Labetalol hydrochloride], 0.467 ± 0.024.

In turn, `CNCC(O)c1ccc(O)c(O)c1` (stereo not given) [Racepinephrine HCl] gave a growth of 0.605 ± 0.029. Consider `Cc1cc(=O)n(-c2ccccc2)n1C` [Antipyrine], for which the growth worked out at 0.474 ± 0.062. `Cc1cn[nH]c1` [Fomepizole] returned a growth of 0.554 ± 0.016. Take `O=C(CCNNC(=O)c1ccncc1)NCc1ccccc1` [Nialamide]: the growth amounted to 0.516 ± 0.07. The result for `CC[C@H](C)[C@H](N)C1=N[C@H](C(=O)N[C@@H](CC(C)C)C(=O)N[C@H](CCC(=O)O)C(=O)N[C@H](C(=O)N[C@H]2CCCCNC(=O)[C@H](CC(N)=O)NC(=O)[C@@H](CC(=O)O)NC(=O)[C@H](Cc3cnc[nH]3)NC(=O)[C@@H](Cc3ccccc3)NC(=O)[C@H]([C@@H](C)CC)NC(=O)[C@@H](CCCN)NC2=O)[C@@H](C)CC)CS1` [Bacitracin] reads 0.49 ± 0.073; that for `COCCc1ccc(OCC(O)CNC(C)C)cc1` (racemic) [Metoprolol-(+,-) (+)-tartrate salt], 0.494 ± 0.11. As for `CN(C)CCOC(c1ccccc1)c1ccccc1` [Diphenhydramine hydrochloride], the figure is 0.495 ± 0.051. In turn, `CC(C)(C)c1ccc(C(O)CCCN2CCC(C(O)(c3ccccc3)c3ccccc3)CC2)cc1` (stereo not given) [Terfenadine] yielded a growth of 0.0576 ± 0.0093. As for `CCCCCN(CCCCC)C(=O)C(CCC(=O)O)NC(=O)c1ccc(Cl)c(Cl)c1` (stereo not given) [Lorglumide sodium salt], the figure is 0.104 ± 0.002; as for `CCOC(=O)C1=C(COCCN)NC(C)=C(C(=O)OC)C1c1ccccc1Cl` (stereo not given) [Amlodipine], 0.566 ± 0.028; as for `COc1ccccc1N1CCN(CCCCNC(=O)c2ccc3ccccc3c2)CC1`, 0.374 ± 0.0092. As for `O=C(Nc1ccc([N+](=O)[O-])cc1Cl)c1cc(Cl)ccc1O` [Niclosamide], the figure is 0.053 ± 0.003; as for `Cc1cc(C2CCCCC2)n(O)c(=O)c1` [Ciclopirox ethanolamine], 0.0666 ± 0.0021.

With `CNCCC(Oc1ccc(C(F)(F)F)cc1)c1ccccc1` (stereo not given) [Fluoxetine hydrochloride], the growth is 0.118 ± 0.11. As for `Nc1nc(=S)c2ncn([C@@H]3O[C@H](CO)[C@@H](O)[C@H]3O)c2[nH]1` [Thioguanosine], the growth was found to be 0.349 ± 0.02. As for `NS(=O)(=O)Cc1noc2ccccc12` [Zonisamide], the figure is 0.453 ± 0.018; as for `Cc1ccc(-c2ncc(Cl)cc2-c2ccc(S(C)(=O)=O)cc2)cn1` [Etoricoxib], 0.388 ± 0.0074; as for `Cc1nc(=O)c2cc(CN(C)c3ccc(C(=O)N[C@@H](CCC(=O)O)C(=O)O)s3)ccc2[nH]1` [Raltitrexed], 0.606 ± 0.055. In turn, `NC[C@H]1O[C@H](O[C@H]2[C@H](O[C@@H]3O[C@H](CO)[C@@H](O)[C@H]3O)[C@@H](O)[C@H](N)C[C@@H]2N)[C@H](N)[C@@H](O)[C@@H]1O` [Ribostamycin sulfate salt] came in with a growth of 0.549 ± 0.058.

`O=C1CN(/N=C/c2ccc([N+](=O)[O-])o2)C(=O)N1` [Nitrofurantoin] displayed a growth of 0.053 ± 0.00026. Regarding `CCCCc1nc(Cl)c(CO)n1Cc1ccc(-c2ccccc2-c2nnn[nH]2)cc1` [Losartan], the growth came out at 0.495 ± 0.071. As for `CN(C)CCn1nnnc1SCC1=C(C(=O)O)N2C(=O)[C@@H](NC(=O)Cc3csc(N)n3)[C@H]2SC1` [Cefotiam hydrochloride], the figure is 0.166 ± 0.096. The compound `C[C@H](N)[C@H](O)c1cccc(O)c1` [Metaraminol bitartrate] showed a growth of 0.573 ± 0.076. As for `CCCCC(O)c1ccccc1` (stereo not given) [Fenipentol], the growth came out at 0.542 ± 0.07.

Take `CC[C@H]1OC(=O)[C@H](C)[C@@H](O[C@H]2C[C@@](C)(OC)[C@@H](O)[C@H](C)O2)[C@H](C)[C@@H](O[C@@H]2O[C@H](C)C[C@H](N(C)C)[C@H]2O)[C@](C)(O)C[C@@H](C)C(=O)[C@H](C)[C@@H](O)[C@]1(C)O` [Erythromycin]: the growth was 0.0538 ± 0.0043. The result for `COC(=O)Nc1nc2cc(Sc3ccccc3)ccc2[nH]1` [Fenbendazole] reads 0.56 ± 0.072. The result for `COC(=O)[C@H]1[C@H]2C[C@@H]3c4[nH]c5cc(OC)ccc5c4CCN3C[C@H]2C[C@@H](OC(=O)c2cc(OC)c(OC)c(OC)c2)[C@@H]1OC` [Reserpine] reads 0.467 ± 0.014.

`CC(C)C[C@H](NC(=O)[C@@H](O)[C@H](N)Cc1ccccc1)C(=O)O` [Ubenimex] registered a growth of 0.528 ± 0.089. In the case of `O=C(O)CCCC[C@@H]1SC[C@@H]2NC(=O)N[C@@H]21` [Biotin], the growth was found to be 0.615 ± 0.056.

The compound `CCCC1C(=O)N2C(N(C)C)=Nc3ccc(C)cc3N2C1=O` (stereo not given) [Azapropazone] registered a growth of 0.483 ± 0.02. The result for `CN(C)C/C=C(/c1ccc(Br)cc1)c1cccnc1` [Zimelidine dihydrochloride monohydrate] reads 0.445 ± 0.04; that for `COc1cccc2c1C(=O)c1c(O)c3c(c(O)c1C2=O)C[C@@](O)(C(C)=O)C[C@@H]3O[C@H]1C[C@H](N)[C@H](O)[C@H](C)O1` [Daunorubicin hydrochloride], 0.053 ± 0.00055.
